D2 ag-1: activates the human D2 dopamine receptor; DiscoveRx PathHunter D2 beta-arrestin, luminescence, 90 min; 100% = 57 uM dopamine signal; P14416; activation, % (test concentration not listed); AID 624465; 360,000 tested, 0.084% active; in the data active = activation above about 40%; inconclusive = between about 15% and that limit
Target sequence (P14416 whole entry, looked up): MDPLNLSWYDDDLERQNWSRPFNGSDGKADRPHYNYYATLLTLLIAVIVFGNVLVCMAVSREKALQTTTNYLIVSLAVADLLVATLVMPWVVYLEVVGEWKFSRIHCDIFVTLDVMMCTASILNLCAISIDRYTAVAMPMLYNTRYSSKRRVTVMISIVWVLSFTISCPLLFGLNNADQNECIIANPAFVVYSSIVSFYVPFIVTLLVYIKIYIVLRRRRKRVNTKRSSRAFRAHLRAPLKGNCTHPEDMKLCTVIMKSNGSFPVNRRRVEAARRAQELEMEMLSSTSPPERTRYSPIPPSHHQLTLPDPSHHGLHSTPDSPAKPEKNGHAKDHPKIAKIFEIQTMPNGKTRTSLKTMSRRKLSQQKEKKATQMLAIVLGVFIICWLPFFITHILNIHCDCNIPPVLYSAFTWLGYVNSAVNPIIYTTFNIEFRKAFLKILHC
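DiscoveRx PathHunter D2 beta-arrestin cells (2,100/well) attached overnight, then compound-stimulated 90 min at 37 C in HBSS/10 mM HEPES/0.1% Tween-20 buffer; beta-galactosidase complementation read by luminescence after 1 h at ambient temperature. Dopamine 57 uM final (EC100) as control.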
D2 antagonist: antagonizes the human D2 dopamine receptor | P14416 | HEK293 TREx D2 cells, calcium flux, dopamine EC80 | inhibition, % at 10 µM | 340,000 tested, 2% active | AID 485344; in the data active = inhibition above about 30%; inactive = below that, where a call was filed; also: 0% is about no effect
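In this primary screen, negative modulation is detected by tracking calcium flux after an EC80 dopamine challenge in inducible HEK293 T-REx D2 cells preexposed to test compound for 180 s.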
D2 PAM-1: potentiates the human D2 dopamine receptor allosterically | P14416 | DiscoveRx D2 beta-arrestin cells, luminescence, 90 min; 100% = 57 uM dopamine signal | potentiation, % (test concentration not listed) | 360,000 tested, 0.23% active | AID 624464; in the data active = potentiation above about 50%; inconclusive = mostly about 30% to 49%
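PathHunter D2 cells, attached overnight at 37 deg C, received compound in DMSO plus dopamine at EC20 (50 nM final) for 90 min at 37 deg C. Beta-arrestin recruitment was read as luminescence after 1 h with detection reagent at ambient temperature.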
D2 ag-2: activates the human D2 dopamine receptor; P14416; HEK293 T-REx D2 cells, calcium flux agonist mode; AID 485358; 340,000 tested, 0.53% active; activation, % at 2 µM;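 active = activation over 3 SD above normal in the single-dose calcium agonist read, cut at about 30% in these data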; also: 0% is about no effect
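HEK293 Trex D2 cells, tetracycline-induced, o/n 30 C 5% CO2; no-wash Ca dye, RT 30–90 min; 10-cycle baseline, 23 nl cpd added, kinetic Ca read 180 s; agonist hits = positive Ca response.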
D2 PAM-2: positive allosteric modulators of human D2 dopamine receptor. P14416. HEK293 T-REx D2, calcium flux, EC20 dopamine potentiation. potentiation, % at 10 µM. 340,000 tested, 0.34% active;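 active = potentiation over 3 SD above the plate norm, cut at about 30% in these data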; also: 0% is about no effect
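Using a no-wash calcium dye in inducible, force-coupled HEK293 Trex cells expressing D2, we tracked fluorescence each second for 180 s after compound, then for 180 s after EC20 dopamine to detect augmented signalling.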
D3 arrestin ag: activates human D3 dopamine receptor beta-arrestin recruitment. DiscoveRx D3 beta-arrestin cells, luminescence, 90 min. shares compounds with D2 ag-2. 2,300 tested, 4% active. AID 720506. Potency, µM (doses to about 76.9 µM), for the others: top-dose activation, usual class: activators;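 also: potency is read from the fitted curve at half-maximal effect; 100% = dopamine control response; nearly all actives have a fitted effect of over 70% in size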
D2 ag-3: counter-screen for D3 agonists: human D2 dopamine receptor agonism. AID 720507. 2,300 tested, 5.9% active. shares compounds with D2 ag-2. Potency, µM (titrated, usually from 76.9 µM), for the others: top-dose activation, actives largely listed as activators. DiscoveRx PathHunter D2 beta-arrestin, luminescence, 90 min; response scale: percent relative to full dopamine signal; also: potency is read from the fitted curve at half-maximal effect; % of control where 0% means no effect; nearly all actives have a fitted effect of over 70% in size
The depositor's hits bear a star; ? = inconclusive; / = no result shown; ! = not active in a repeat. Compounds with a hit are over-represented: about 2.4% of the library has one in this group of screens. Unless noted, calls follow the shape of the dose curve; as a rule, active = well fitted activation curve with a large enough effect; inconclusive = small, poorly fitted or top-dose-only effect; inactive = flat fitted curve, though single readings scatter.

SMILES	D2 ag-1	D2 antagonist	D2 PAM-1	D2 ag-2	D2 PAM-2	D3 arrestin ag	D2 ag-3
CCN1CCN(c2ncnc3sc(C)c(-c4ccccc4)c23)CC1	?	-15	12	18	/	5%	18µM*
CC(C)OC(=O)c1c(NS(=O)(=O)c2ccccc2)sc2c1CCCC2	-2	26	-1	1	3	-11%	-5%
Cc1ccc(C(=O)Nc2ccc(C(=O)OCc3cc(=O)n4c5c(sc4n3)CCCC5)cc2)cc1	/	/	/	1	-4	/	/
O=C(c1ccco1)N1N=C(c2ccco2)CC1c1ccc(Cl)cc1Cl (stereo not given)	-4	0	0	0	8	/	/
O=C(Cc1nc2ccccc2[nH]1)c1ccc([N+](=O)[O-])cc1	4	0	-4	0	-5	/	/
Cc1cc(Nc2ccc(Br)cc2)nc(C)n1	/	/	/	1	15	/	/
CC(C)[C@@H](COc1ccccc1)N1CCN(Cc2ccccc2)CCC1=O	3	-19	6	-2	1	/	/
O=S(=O)(c1ccc(F)cc1)N1CCc2ccccc21	1	36*	7	8	3	4%	2%
CC(C)c1ccc(NC(=O)Cn2cc(S(=O)(=O)Cc3ccccc3Cl)c3ccccc32)cc1	/	/	/	1	-9	/	/
Fc1ccc(Nc2cncc(-c3ccsc3)c2)cc1Cl	?	/	-1	/	/	/	/
CC(C)C(=O)Nc1ccc2c(c1)nc(CCN1CCN(c3ccccn3)CC1)n2C	?	33*	-2	67*	-22	?	16%
Cc1sc2nc(CSCC(=O)N(C)CC(=O)Nc3ccc(F)cc3)[nH]c(=O)c2c1C	-2	-9	-10	3	7	/	/
COc1ccc(-c2noc(CN3CCN(C(=O)c4cccs4)CC3)n2)c(OC)c1OC	-9	-3	-6	29	-13	1%	5%
C[C@]12CCC(O)CC1CCC1C2CC[C@]2(C)C(c3cc(C(F)(F)F)n[nH]3)CCC12 (stereo not given in full)	-3	44*	5	16	11	?	?
COc1ccc(Nc2cc(C(=O)NCCCN3CCN(c4ccccc4F)CC3)c3ccccc3n2)c(OC)c1	/	/	/	/	-22	/	/
COc1ccc(C)cc1NC(=S)N1CCN(c2ccccn2)CC1	-1	-3	0	57*	-23	-4%	-1%
CCOCCCNC(=S)N1CCN(c2nc(-c3ccccc3)cs2)CC1	-5	/	-3	/	/	/	/
CCOc1ccc(NC(=O)CSc2ncc(-c3ccc(F)cc3)n2Cc2ccco2)cc1	-2	12	-10	0	21	/	/
O=C(Oc1ccc(F)cc1)c1nc(SCc2ccc(F)cc2)ncc1Cl	/	/	/	/	7	/	/
CN1CCN(C(=O)c2ccccc2NC(=O)c2ccccc2Br)CC1	2	3	6	0	9	/	/
CN1CCN(Cc2c(O)ccc3cc(-c4ccc(Cl)cc4)c(=O)oc23)CC1	/	/	/	2	1	/	/
O=C(CN1CCN(c2ccccn2)CC1)Nc1ccc(OCc2ccccc2)cc1	41*	57*	?	13	9	-5%	?
COC(=O)c1ccc(S(=O)(=O)NCCSc2nnc3c4ccccc4n(C)c3n2)cc1	-1	28	-8	-1	6	17%	9%
COc1ccc(NC(=O)CN(C)C(=O)C2CSC3(C)CCC(=O)N23)cc1 (stereo not given)	-3	-10	6	1	0	-3%	1%
NNC(=O)CN1C(c2ccc(Cl)cc2)=Nc2ccc(Br)cc2C1c1ccccc1 (stereo not given)	-2	/	-32	0	-27	/	/
SMILES	D2 ag-1	D2 antagonist	D2 PAM-1	D2 ag-2	D2 PAM-2	D3 arrestin ag	D2 ag-3
Cc1nn2c(N3CCOCC3)cc(C(C)(C)C)nc2c1-c1ccc(Cl)cc1	-2	-6	5	-1	2	/	/
CNc1nc(N)c([N+](=O)[O-])c(NCc2ccccc2)n1	-1	44*	-21	10	-1	-12%	-7%
CCOC(=O)C1CCN(C(=O)CCC(=O)NNc2nc3ccccc3c3nc(C)nn23)CC1	-5	15	-2	0	-3	/	/
COc1ccc(-c2oc3ncn4nc(-c5ccc(Cl)cc5)nc4c3c2-c2ccc(OC)cc2)cc1	/	/	/	/	9	/	/
O=C(c1cccs1)N1CCN(Cc2ccccc2)CC1	41*	64*	24	75*	-26	?	?
CCOc1cc(C)c(Cl)cc1S(=O)(=O)NCCOC	-1	32*	-4	59*	-18	-8%	-3%
O=C(O)/C=C/C(=O)NCCc1ccccc1	7	61*	-9	78*	-21	-3%	5%
Clc1cccc(CN2CCN(c3ncccn3)CC2)c1Cl	?	61*	24	69*	-34	23%	50µM*
O=C(CSc1ncccn1)NC(=O)NC1CCCC1	0	/	-3	/	/	/	/
Cc1ccc(CNC(=O)C(NS(=O)(=O)c2ccc3nc(C)sc3c2)C(C)C)cc1 (stereo not given)	-3	0	-5	0	-4	/	/
COC(=O)C(NC(=O)c1ccco1)(Nc1cc(C)ccn1)C(F)(F)F (stereo not given)	3	-10	-2	0	8	/	/
O=C(O)c1cccc(NS(=O)(=O)c2cccc(C(=O)Nc3ccccc3[N+](=O)[O-])c2)c1	-1	8	-8	1	-5	/	/
CCN(CCCn1c(=S)[nH]c2ncccc2c1=O)c1ccccc1	-2	-2	-6	-1	1	/	/
O=C(Cc1ccccc1)NCCc1csc2nc(-c3ccc(Cl)cc3)nn12	/	/	/	0	-8	/	/
O=C(NCCCN1CCN(c2ccc(F)cc2)CC1)C1CCCN(c2ncnc3c2nc2n3CCCCC2)C1 (stereo not given)	-1	26	-17	0	-5	/	/
Cc1ccc(S(=O)(=O)N2CCOCC2)cc1C(=O)N1CCN(c2ncccn2)CC1	6	-27	25	36*	-16	-8%	-1%
CCOC(=O)c1ccccc1NC(=O)c1sc2ncn(CC)c(=O)c2c1C	/	/	/	0	0	/	/
COc1ccc(NC(=O)CSc2ccc([N+](=O)[O-])cc2)cc1S(=O)(=O)N1CCOCC1	6	6	-3	0	-6	/	/
Cc1cc(C(=O)NNC(=O)CCN2CCN(c3ccccc3)CC2)c2ccccc2n1	4	67*	-2	72*	-24	16%	?
O=C(c1ccccc1Cl)N1CCN(Cc2ccc3c(c2)OCO3)CC1	-3	-6	-3	-2	10	/	/
COc1ccc(Oc2cc(C)c3ccccc3n2)cc1	?	45*	?	44*	-19	?	?
CC(C)CN1CC(C(=O)O)CC1=O (stereo not given)	2	-2	-6	1	10	/	/
COc1cc(OC)cc(C(=O)N[C@H](C(=O)Nc2ccccc2N2CCOCC2)C(C)C)c1	-1	8	-4	45*	-20	-3%	-3%

Bioassay records from PubChem BioAssay.
